The nature of test [1]: compounds binding Alexa647 anti-His antibody – biochemical, small-molecule microarray, 635 nm fluorescence, artefact control for SMM control protein annotation, primary screen (AID 1128).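 Further: score merges feature fluorescence with signal-to-noise for each printed compound spot.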 Particulars: higher = more signal.
Test [2] relates to Human papillomavirus type 1a E7 protein (residues 1-88). The test is described as follows: HPV1a E7 small-molecule binders, primary screen, biochemical, small-molecule microarray, residues 1-88, 635 nm (AID 1129). Particulars: small-molecule microarray binding, fluorescence 635 nm; higher = more signal.
Test [3] addresses Focal adhesion kinase 1 (Homo sapiens) (UniProt Q05397). Description: PTK2 protein binding on printed compound slides – biochemical, small-molecule microarray, 635/667 nm fluorescence, BSA, DTT, primary screen (AID 1130).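 Further: composite of spot emission at 667 nm and signal to noise over triplicate slides.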 Particulars: 635 nm fluorescence, higher = more signal.
Test [4] deals with Fibrinogen (Alexa647-labelled). Description: Alexa647-fibrinogen binding to printed small molecules – biochemical, small-molecule microarray, 635/667 nm fluorescence, artefact control for SMM control-protein annotation, profiling panel (AID 1131).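 Further: z-score merges 667 nm fluorescence with per-spot signal-to-noise over triplicate slides.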 Particulars: fibrinogen-A647 binding fluorescence, higher = more signal.
Test [5] addresses Follistatin (Homo sapiens) (UniProt P19883). The test is described as follows: FST protein binding to printed compounds – biochemical, small-molecule microarray, 635/667 nm fluorescence, primary screen (AID 1132). Particulars: 635 nm fluorescence, higher = more signal.
The target in test [6] is Fibroblast growth factor 2 (Homo sapiens) (UniProt P09038). Description: basic fibroblast growth factor binding to printed compounds – biochemical, small-molecule microarray, 635/667 nm fluorescence, primary screen (AID 1133). Particulars: FGF2, fluorescence 635/667, higher = more signal.
The nature of test [7]: JC-1 mitochondrial potential readout, lung cancer cells – cell-based, A549, JC-1 fluorescence, basal, 24 h, 100 nL, profiling panel (AID 1138).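 Further: A549 lung adenocarcinoma cells under basal conditions with no added stimulus; test concentration not given here.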 Particulars: higher = more signal.
The next test has as its system Lefty1. Description: Lefty1 protein binding to printed compounds – biochemical, small-molecule microarray, 635/667 nm fluorescence, primary screen (AID 1139). Particulars: fluorescence 635/667, higher = more signal.
The subject of test [8] is wheat germ agglutinin (Triticum aestivum), Alexa647-labelled. Description: Alexa647-WGA lectin binding to printed small molecules – biochemical, small-molecule microarray, 635/667 nm fluorescence, artefact control for SMM control-protein annotation, profiling panel (AID 1140).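 Further: score merges 667 nm feature emission with signal to noise over triplicate slides.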 Particulars: WGA-A647 binding, 635 nm fluorescence, higher = more signal.
The target of test [9] is Luciferin 4-monooxygenase (Photinus pyralis) (UniProt P08659). Description: inhibition of purified Photinus pyralis luciferase – biochemical, luminescence, purified enzyme, 2006 set, primary screen (AID 1141).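 Further: cell-free assay with purified firefly luciferase at 100 ng per well in PBS; test concentration not given here.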 Particulars: purified firefly luciferase, SteadyGlo luminescence, 30 min; higher = more signal, called active from +8 up or from −8 down.
The test system of test [10] is Wnt5a (protein binding on small-molecule microarray). The test is described as follows: small molecules binding Wnt5a protein – biophysical, small-molecule microarray, 635/667 nm fluorescence, primary screen (AID 1142).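 Further: fluorescence read at 667 nm with signal to noise per printed feature.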 Particulars: 635 nm fluorescence, higher = more signal.
A short description of test [11]: ATP-based viability of Huh7 replicon cells – cell-based, CellTiter-Glo luminescence, basal, 48 h, cytotoxicity control for HCV replication inhibitor project, primary screen (AID 1143).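 Further: Huh7 hepatoma cells carrying a hepatitis C replication reporter with no stimulus; test concentration not given here.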 Particulars: higher = more signal, called active from +8 up or from −8 down.
The nature of test [12]: Pseudomonas biofilm growth suppression – PAO1 strain, BacTiter-Glo luminescence, LB-PBS, primary screen (AID 1144). Particulars: P. aeruginosa PAO1 biofilm, 12 h, higher = more signal.
Test [13] is described as follows: basal CRE-LacZ reporter activity in PC12 – cell-based, unstimulated, primary screen (AID 1145). Particulars: no forskolin, luminescence, 4.5 h, higher = more signal, called active from +8 up or from −8 down.
The nature of test [14]: forskolin-driven CRE-LacZ activity in PC12 – cell-based, CRE-LacZ reporter, forskolin-stimulated, primary screen (AID 1146).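 Further: PC12 cells with 6xCRE LacZ reporter stimulated by forskolin 10 µM; beta-galactosidase reporter signal reflecting CREB driven transcription.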 Particulars: luminescence, 4.5 h, higher = more signal, called active from +8 up or from −8 down.
Test [15] deals with Streptavidin (Streptomyces avidinii) (UniProt P22629). The test is described as follows: compounds binding control protein streptavidin – biophysical, small-molecule microarray, 635/667 nm fluorescence, artefact control for SMM compound annotation, primary screen (AID 1147).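 Further: signal reflects streptavidin binding to arrayed compounds as a control protein.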 Particulars: higher = more signal.
Test [16] is described as follows: probe aInhba binding on compound microarray – biochemical, small-molecule microarray, 635/667 nm fluorescence, primary screen (AID 1148).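 Further: score merges 667nm spot fluorescence with signal-to-noise for antibody binding to printed compounds.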 Particulars: higher = more signal.
The target in test [17] is Torsin-1A (Homo sapiens) (UniProt O14656). Description: TOR1A wild-type binding on microarray – cell lysate, small-molecule microarray, lysate, 635/667 nm, primary screen (AID 1149). Particulars: COS7 hTOR1A-WT lysate, 635 nm fluorescence, higher = more signal.
For test [18] the target is unchanged. The test is described as follows: torsin A mutant lysate binding on microarrays – cell lysate, small-molecule microarray, COS7 lysate, 635/667 nm fluorescence, primary screen (AID 1150).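 Further: score pools 667 nm emission and signal to noise measuring lysate protein binding.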 Particulars: COS7 hTOR1A mutant lysate, 635 nm fluorescence, higher = more signal.
Test [19] has as its system Sonic hedgehog protein (Shh). The test is described as follows: Sonic hedgehog microarray binding compounds – biochemical, small-molecule microarray, 635/667 nm fluorescence, primary screen (AID 1151).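 Further: Shh protein binding to compounds spotted on small-molecule microarray slides; score combines spot fluorescence intensity with signal-to-noise across triplicate slides.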 Particulars: 635 nm fluorescence, higher = more signal.

The source of these data is PubChem BioAssay.

Activity calls are given as the source filed them. Unless noted, how the calls were made is not given here.

Sequence of Follistatin (Homo sapiens) (P19883 whole entry, looked up): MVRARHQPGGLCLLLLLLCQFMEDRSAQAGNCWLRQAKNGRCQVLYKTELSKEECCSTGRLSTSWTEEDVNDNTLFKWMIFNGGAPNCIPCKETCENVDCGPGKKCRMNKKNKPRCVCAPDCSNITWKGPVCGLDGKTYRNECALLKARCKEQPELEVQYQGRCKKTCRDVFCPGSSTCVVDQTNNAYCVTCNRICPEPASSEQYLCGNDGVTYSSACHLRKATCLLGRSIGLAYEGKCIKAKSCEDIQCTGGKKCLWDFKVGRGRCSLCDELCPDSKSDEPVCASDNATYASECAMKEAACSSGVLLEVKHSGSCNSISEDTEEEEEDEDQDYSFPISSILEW
Sequence of Focal adhesion kinase 1 (Homo sapiens) (Q05397 whole entry, looked up): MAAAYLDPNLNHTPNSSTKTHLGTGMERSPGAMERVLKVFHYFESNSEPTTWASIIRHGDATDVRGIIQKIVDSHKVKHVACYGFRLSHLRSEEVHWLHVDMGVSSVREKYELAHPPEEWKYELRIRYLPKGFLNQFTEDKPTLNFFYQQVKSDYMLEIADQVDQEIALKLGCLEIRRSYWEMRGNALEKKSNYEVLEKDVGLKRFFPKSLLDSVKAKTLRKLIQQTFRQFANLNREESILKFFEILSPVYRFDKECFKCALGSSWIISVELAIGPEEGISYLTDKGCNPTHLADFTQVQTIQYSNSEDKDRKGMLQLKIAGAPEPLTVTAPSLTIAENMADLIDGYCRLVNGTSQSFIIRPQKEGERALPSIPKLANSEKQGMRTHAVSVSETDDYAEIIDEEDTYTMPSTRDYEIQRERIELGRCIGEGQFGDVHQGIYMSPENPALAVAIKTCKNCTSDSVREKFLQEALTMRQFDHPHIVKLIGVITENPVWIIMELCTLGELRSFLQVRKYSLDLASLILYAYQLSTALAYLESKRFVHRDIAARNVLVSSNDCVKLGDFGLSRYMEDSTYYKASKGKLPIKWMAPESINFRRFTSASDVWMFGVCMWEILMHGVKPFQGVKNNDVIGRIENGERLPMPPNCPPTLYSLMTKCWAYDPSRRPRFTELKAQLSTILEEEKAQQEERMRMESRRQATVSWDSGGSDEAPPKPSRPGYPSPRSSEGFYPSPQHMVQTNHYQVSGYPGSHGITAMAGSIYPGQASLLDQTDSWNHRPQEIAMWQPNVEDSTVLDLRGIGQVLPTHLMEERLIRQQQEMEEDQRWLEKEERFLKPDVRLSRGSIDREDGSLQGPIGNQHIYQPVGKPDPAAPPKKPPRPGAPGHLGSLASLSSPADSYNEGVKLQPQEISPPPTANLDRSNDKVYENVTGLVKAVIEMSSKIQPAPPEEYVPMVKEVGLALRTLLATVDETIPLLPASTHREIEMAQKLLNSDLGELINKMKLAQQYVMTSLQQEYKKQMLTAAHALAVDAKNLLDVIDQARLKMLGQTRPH
Sequence of Luciferin 4-monooxygenase (Photinus pyralis) (P08659 whole entry, looked up): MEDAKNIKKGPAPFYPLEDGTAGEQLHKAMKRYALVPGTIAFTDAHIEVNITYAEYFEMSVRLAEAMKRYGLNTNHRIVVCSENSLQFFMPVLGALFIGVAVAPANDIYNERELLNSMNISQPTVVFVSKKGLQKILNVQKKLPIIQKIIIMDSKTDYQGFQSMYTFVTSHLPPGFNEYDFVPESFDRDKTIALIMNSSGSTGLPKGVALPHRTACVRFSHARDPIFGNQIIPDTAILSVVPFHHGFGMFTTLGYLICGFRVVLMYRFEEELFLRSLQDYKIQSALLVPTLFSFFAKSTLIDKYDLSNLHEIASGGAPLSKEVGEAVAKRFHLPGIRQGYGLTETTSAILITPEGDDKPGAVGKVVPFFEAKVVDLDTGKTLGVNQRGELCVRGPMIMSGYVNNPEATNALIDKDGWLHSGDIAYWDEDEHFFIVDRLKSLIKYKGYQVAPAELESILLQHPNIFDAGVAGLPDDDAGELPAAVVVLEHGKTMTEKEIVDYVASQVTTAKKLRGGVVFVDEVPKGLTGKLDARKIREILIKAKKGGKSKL
Sequence of Streptavidin (Streptomyces avidinii) (P22629 whole entry, looked up): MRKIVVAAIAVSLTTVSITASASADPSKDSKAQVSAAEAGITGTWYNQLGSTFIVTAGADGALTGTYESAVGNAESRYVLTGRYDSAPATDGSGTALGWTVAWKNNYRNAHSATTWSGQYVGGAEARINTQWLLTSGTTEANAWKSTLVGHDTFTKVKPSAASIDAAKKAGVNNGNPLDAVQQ
Sequence of Torsin-1A (Homo sapiens) (O14656 whole entry, looked up): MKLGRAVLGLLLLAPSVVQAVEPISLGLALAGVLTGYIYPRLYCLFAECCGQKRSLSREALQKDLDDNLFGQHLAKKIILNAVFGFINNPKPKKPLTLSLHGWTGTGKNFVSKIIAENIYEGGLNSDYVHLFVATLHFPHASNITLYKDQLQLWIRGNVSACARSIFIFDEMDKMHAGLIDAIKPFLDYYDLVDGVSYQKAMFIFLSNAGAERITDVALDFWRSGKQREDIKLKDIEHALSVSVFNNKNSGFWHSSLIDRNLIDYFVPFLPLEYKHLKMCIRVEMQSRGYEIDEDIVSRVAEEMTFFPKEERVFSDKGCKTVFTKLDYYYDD
Sequence of Fibroblast growth factor 2 (Homo sapiens) (P09038 whole entry, looked up): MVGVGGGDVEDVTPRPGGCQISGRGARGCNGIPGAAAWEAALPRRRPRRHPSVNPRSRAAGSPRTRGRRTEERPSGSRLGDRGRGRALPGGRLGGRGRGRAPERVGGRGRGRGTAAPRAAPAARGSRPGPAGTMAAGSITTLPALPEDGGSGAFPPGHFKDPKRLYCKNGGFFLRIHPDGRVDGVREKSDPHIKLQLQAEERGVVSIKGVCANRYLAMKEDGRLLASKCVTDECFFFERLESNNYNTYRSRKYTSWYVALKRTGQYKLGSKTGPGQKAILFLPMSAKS

As to `COCCOC(=O)N1C(=O)[C@@]2(c3cc(C#CC4=CCCCC4)ccc31)[C@H](c1ccc(O)cc1)N1[C@H](c3ccccc3)[C@H](c3ccccc3)OC(=O)[C@H]1[C@@H]2C(=O)N1CCN(c2ncccn2)CC1`, the composite z-score was -0.849 in [1]; -1.1 in test [2]; -0.415 in [3]; -0.805 in [4]; -1.02 in test [5]; -0.958 in test [6]. In addition, the composite z-score in the test on Lefty1 is -1.14; in test [8] it was -0.649; in [10], -0.299; in test [15] it was -1.34; in test [16], -0.152; in the test with Torsin-1A (Homo sapiens) [17], -0.692. Further, the figures for the composite z-score (with Torsin-1A (Homo sapiens) [18]; in test [19]) were -1.27 and -0.589, respectively. Moreover, the z-score is 0.381 in test [7]; 1.18 (inactive) in test [9]; 0.498 (inactive) in test [11]; -0.572 (inactive) in test [12]; -0.467 (inactive) in test [13]; -0.0588 (inactive) in [14].
In the case of `C=CC[C@]1(C(=O)O)COC(c2ccc(OCCCO)cc2)=N1`, the composite z-score in test [1] was 1.53; in [2], 0.205; in test [3], -0.0931; in test [4], 0.219; in [5], 0.372; in [6] it was -0.105. Also, the composite z-score was 0.378 in the test with Lefty1; 0.342 in [8]; -0.0405 in [10]; -0.447 in test [15]; -0.103 in [16]; -0.0985 in the test with Torsin-1A (Homo sapiens) [17]. Besides, the composite z-score is 0.338 in the test with Torsin-1A (Homo sapiens) [18] and 0.0518 in test [19]. Further, the z-score is 0.0454 in test [7]; -0.497 (inactive) in test [9]; 0.543 (inactive) in test [11]; -0.852 (inactive) in test [12]; 1.46 (inactive) in [13]; 0.123 (inactive) in [14].
`COC(=O)[C@@]1(Cc2ccccc2)[C@@H]2C(=CC(=O)[C@H]2CC(=O)C(=O)N(C)C)CN1C(=O)c1ccccc1`: the composite z-score is 2.15 in test [1]; 1.25 in [2]; 0.745 in test [3]; 0.0523 in [4]; 0.324 in test [5]; -0.147 in test [6]. Further, the composite z-score in the test on Lefty1 was -0.271; in test [8], 0.407; in test [10] it was 0.117; in test [15], -0.0043; in test [16], 0.308; with Torsin-1A (Homo sapiens) [17] it was 0.2. Also, the composite z-score is 0.239 with Torsin-1A (Homo sapiens) [18] and -0.2 in test [19]. Further, the z-score in test [7] is -0.312; in [9] it was -21 (active); in test [11] it was -2.86 (inactive); in test [12] it was 0.421 (inactive); in test [13], 0.0075 (inactive); in test [14], 0.087 (inactive).
Consider `CCCCN1CC=CC23O[C@@H]4/C=C\CCC(C)OC(=O)C4[C@H]2C(=O)N(C(CO)C(C)C)[C@@H]3C1=O` (stereo not given in full), for which the composite z-score in test [1] is -0.0545; in test [2] it was -0.205; in test [3], -0.35; in [4] it was -0.188; in [5] it was 0.508; in test [6], 0.149. Moreover, the composite z-score was 0.774 with Lefty1; -0.0541 in test [8]; -0.0931 in test [10]; -0.271 in test [15]; -0.128 in test [16]; 0.624 with Torsin-1A (Homo sapiens) [17]. In addition, the composite z-score with Torsin-1A (Homo sapiens) [18] stood at 0.517; in test [19], 1.42. Besides, the z-score was -0.0444 in test [7]; 0.323 (inactive) in test [9]; 0.415 (inactive) in test [11]; 0.524 (inactive) in test [12]; -0.895 (inactive) in test [13]; -0.651 (inactive) in [14].
`NCCCCCNC(=O)[C@@H]1C[C@@H]2C(=O)NCC(=O)N2[C@@H]1c1cccc(OCCO)c1`: the composite z-score was 2.23 in [1]; 1.16 in test [2]; 0.551 in test [3]; 0.47 in test [4]; 1.45 in test [5]; 1.17 in test [6]. The composite z-score in the test with Lefty1 amounted to 1.55; in test [8], 0.951; in test [10] it was 0.468; in [15], 0.519; in [16], 0.188; with Torsin-1A (Homo sapiens) [17], 0.666. Besides, the composite z-score is 0.59 with Torsin-1A (Homo sapiens) [18] and 1.29 in [19]. The z-score is -0.552 in [7]; -0.637 (inactive) in [9]; 0.267 (inactive) in [11]; 0.771 (inactive) in [12]; -0.667 (inactive) in test [13]; -0.496 (inactive) in [14].
